TGFb SMAD3 inh: qHTS for Inhibitors of TGF-b | HepG2 CAGA-GFP TGF-b/SMAD3 reporter, GFP fluorescence, 18 h; TGF-beta stimulated, 500 pg/mL final | Potency, µM (top dose mostly 46.1 µM), for the others: at the highest dose activity, negative = inhibition, hits mostly inhibitors | hit rate 1.2% among 410,000; note: potency is the fitted concentration of half-maximal effect; % is set by controls: 0 for no effect and ±100 for the full control effect; nearly all actives have a fitted effect of over 65% in size
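Using HEPG2 CAGA-GFP reporter cells at 1000 cells/well, we pinned test compounds, stimulated with recombinant TGF-beta (500 pg/mL final) and measured total well GFP after 18 h.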
IL-1B inflam inh: qHTS for Inhibitors of Inflammasome Signaling: IL-1-beta AlphaLISA Primary Screen; activity change, % at 57.5 µM; THP-1 LPS/ATP IL-1B secretion, AlphaLISA, 16 h; hits give low values; hit rate 4.7% among 360,000; AID 743279, 2014; in the data active = activity change below about -50%; inconclusive = mostly about -30% to -49%; note: % is set by controls: 0 for no effect and ±100 for the full control effect
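THP-1 cells pretreated 1 hr with compounds (up to 57.5 uM final), then stimulated with LPS (250 ng/mL final) plus ATP (1.25 mM final); secreted IL-1B measured by AlphaLISA after 16 hr, decreased signal indicating inhibition.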
DT40 TDP1 no CPT: qHTS for Inhibitors of human tyrosyl-DNA phosphodiesterase 1 (TDP1): qHTS in cells in absence of CPT. DT40 Tdp1-/- hTDP1 cells, no CPT, ATP luminescence, 48 h. Potency, µM (titrated, usually from 46.2 µM), for the others: at the top dose activity change, negative = growth inhibition, actives largely listed as inhibitors. AID 686978, 2013. hit rate 15% among 420,000; note: potency is the fitted concentration of half-maximal effect; % is set by controls: 0 for no effect and ±100 for the full control effect; nearly all actives have a fitted effect of over 55% in size
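Compound effects on proliferation are scored in DT40 Tdp1-/-;hTDP1 cells in the absence of CPT. ATP levels (CellTiter-Glo luminescence) are recorded after a ≥48 hr, 37 °C incubation.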
HepG2 viability: qHTS for Inhibitors of TGF-b: Cytotox Counterscreen | HepG2 CAGA-GFP viability, ATP luminescence, 18 h | hit rate 0.76% among 410,000 | Potency, µM (top dose mostly 46.1 µM), without a hit: at the top dose activity change, negative = cytotoxicity, most hits filed as cytotoxic; note: potency is the fitted concentration of half-maximal effect
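CellTiter-Glo luminescence gave cytotoxicity after 18 hours at 37 degrees C. The cells were HepG2 CAGA-GFP in 1% FBS DMEM, stimulated with 500 pg/mL TGF-beta after compound addition. %Activity was normalised to no-cell wells (complete cell-killing) and DMSO (no toxicity), and curves were fitted and classified.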
S-ASM inh: Inhibitors of Secretory Acid Sphingomyelinase (S-ASM): qHTS. hit rate 0.006% among 340,000. Potency, µM (doses to about 57.5 µM), inactives show top-dose activity change, negative = inhibition, usual class: inhibitors. placental ASM, HMU-PC fluorogenic substrate, 60 min; note: potency is the fitted concentration of half-maximal effect
Target sequence (P17405 47-631 limits assumed): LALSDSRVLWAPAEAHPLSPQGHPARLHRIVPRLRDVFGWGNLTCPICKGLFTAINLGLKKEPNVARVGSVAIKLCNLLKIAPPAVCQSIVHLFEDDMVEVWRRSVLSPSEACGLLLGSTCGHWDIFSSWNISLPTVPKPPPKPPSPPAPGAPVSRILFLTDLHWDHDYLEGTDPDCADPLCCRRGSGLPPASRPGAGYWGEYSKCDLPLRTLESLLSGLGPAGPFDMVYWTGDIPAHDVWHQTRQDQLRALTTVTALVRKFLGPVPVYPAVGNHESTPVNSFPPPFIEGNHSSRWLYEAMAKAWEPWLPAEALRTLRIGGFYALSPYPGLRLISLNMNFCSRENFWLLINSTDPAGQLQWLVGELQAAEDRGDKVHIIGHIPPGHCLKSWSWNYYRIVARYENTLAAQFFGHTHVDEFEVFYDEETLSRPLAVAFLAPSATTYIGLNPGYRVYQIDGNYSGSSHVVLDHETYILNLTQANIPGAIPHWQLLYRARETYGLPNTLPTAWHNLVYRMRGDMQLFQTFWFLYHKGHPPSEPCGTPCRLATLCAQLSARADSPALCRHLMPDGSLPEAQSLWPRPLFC
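HMU-PC0 cleavage (9 uM final) by human placental ASM, 60 min at 37 °C following 10 min compound exposure at RT; stopped at pH 10, fluorescence Ex 386/Em 447 nm.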
DT40 TDP1 CPT: qHTS for Inhibitors of human tyrosyl-DNA phosphodiesterase 1 (TDP1): qHTS in cells in presence of CPT; Potency, µM (highest dose often 46.2 µM), for inactives: top-dose activity change, negative = growth inhibition, actives largely listed as inhibitors; chicken DT40 Tdp1-/-;hTDP1 cells + 20 nM CPT, ATP luminescence, 48 h; hit rate 12% among 420,000; note: potency is the fitted concentration of half-maximal effect; % is set by controls: 0 for no effect and ±100 for the full control effect; nearly all actives have a fitted effect of over 55% in size
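Chicken DT40 Tdp1-/- cells complemented with human TDP1, 400 cells/well, exposed to compounds plus 20 nM camptothecin for at least 48 h at 37 C; viability read as ATP content by CellTiter-Glo luminescence.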
Starred values were filed as active, the others as inactive; i = inactive; ? = inconclusive; . = not tested or not shown. Only some compounds are listed: those with a hit (about 19% of all), similar ones and a draw of the others. Unless noted, calls come from the whole dose curve; as a rule, active = well fitted curve in the direction sought with a large enough effect; inconclusive = small, poorly fitted or top-dose-only effect, or another doubt; inactive = no such curve, though single readings can be large; an effect the other way counts as inactive or inconclusive.

SMILES | TGFb SMAD3 inh | IL-1B inflam inh | DT40 TDP1 no CPT | HepG2 viability | S-ASM inh | DT40 TDP1 CPT
CCCCCOc1ccc(CSCCNC(=S)Nc2ccccc2)cc1 | -11% | 16 | -28% | -9% | -4% | -14%
COc1ccccc1C(=O)NC(CCSC)C(=O)N1CCC(Cc2ccccc2)CC1 (stereo not drawn) | ? | -60* | 18µM* | -7% | -1% | 15µM*
CCOC(=O)c1c(-c2ccc(C)cc2)csc1NC(=O)CCN1CC(C)OC(C)C1 (stereo not drawn) | ? | -6 | 26µM* | 20µM* | -9% | ?
CCOC(=O)c1cnc2c(CC)cccc2c1NCCN1CCOCC1 | -21% | ? | 23µM* | -88% | 36% | ?
COc1cc(-c2noc(C3CC(=O)N(c4ccc5c(c4)OCCO5)C3)n2)cc(OC)c1OC (stereo not drawn) | 18% | . | ? | -14% | . | ?
CC1(C(=O)NCC2CC2)Cc2c(-c3ccc4c(c3)OCO4)ccnc2O1 (stereo not drawn) | 13% | 46 | 5.2µM* | -19% | . | 4.6µM*
CCC(C)n1c(SCc2ccc(F)cc2Cl)nc2ccsc2c1=O (stereo not drawn) | 1% | . | 21µM* | -2% | . | 18µM*
COc1ccc(N2CCN(S(=O)(=O)c3ccc(F)c(C(=O)Nc4ccccc4Cl)c3)CC2)cc1 | -6% | . | 8.2µM* | -3% | . | 7.3µM*
CCc1nnc(NC(=O)CSc2nnc(C(C)NC(=O)c3ccccc3F)n2C)s1 (stereo not drawn) | 9% | 18 | -13% | 14% | -1% | -10%
CCc1ccc(NC(=O)c2sc3nc(C)c(Cl)c(C)c3c2NC(=O)c2ccccc2OC)cc1 | 20% | . | . | -13% | . | .
COc1ccc(-c2oc3ccc(N4CCOCC4)cc3c2C#Cc2ccc(N)cc2)cc1 | ? | 47 | 6.5µM* | -6% | i | 7.3µM*
Cc1cc(C)c2cc(C(=O)N3CCC(N4CCCCC4)CC3)[nH]c2c1 | 11% | -11 | -1% | -7% | 2% | -16%
COc1ccc(NC(=O)CCc2c(C)nc3c(-c4ccc(F)cc4)c(C)nn3c2C)c(OC)c1 | -3% | . | 21µM* | 2% | . | 23µM*
Cc1ccc(OCCCCn2c(CCNC(=O)C3CCCCC3)nc3ccccc32)cc1 | -21% | . | 16µM* | -2% | . | ?
Cc1cc(Br)ccc1SCC(=O)NNC(=O)c1ccco1 | -6% | -8 | -1% | 3% | -3% | -6%
O=C(NCCc1nc2ccccc2n1CCCOc1ccc2ccccc2c1)C1CCCCC1 | 4% | . | 11µM* | 0% | . | ?
COc1ccc(CNC(=O)CSc2ncc(S(=O)(=O)c3ccc(C)c(Cl)c3)c(=O)[nH]2)cc1 | -5% | . | . | -6% | . | .
Cc1nnc2sc(-c3ccc(NC(=O)CSc4ccc(Cl)cc4)cc3)nn12 | -3% | ? | -15% | -25% | -3% | -22%
COc1cccc(CNC(=O)c2ccc3c(c2)sc2nc(-c4ccccc4)cn23)c1OC | ? | . | 5.8µM* | -27% | . | 9.2µM*
CCCCC1(C2CCCC2)NC(=O)NC1=O (stereo not drawn) | 0% | 6 | -18% | -2% | 3% | -8%
C=CC(=O)N(CCC)C(c1ccccc1)c1ccccc1OC (stereo not drawn) | ? | -27 | 15µM* | -25% | -1% | 16µM*
CCS(=O)(=O)N1CCN(c2cc3c(cc2[N+](=O)[O-])n(C)c(=O)n3C)CC1 | ? | 8 | ? | -2% | -1% | 2%
N#Cc1ccccc1CSc1ccc(-c2nc3ccccc3[nH]2)cn1 | 0% | -71* | ? | -43% | -14% | ?
COc1ccc(NC(=O)c2ccc3c(=O)n4nc(Nc5cccc(Cl)c5C)sc4nc3c2)cc1 | -15% | . | 3.3µM* | -19% | . | 2.9µM*
c1ccc2c(c1)NC1(CCCC1)n1c-2nc2ccccc21 | -18% | -79* | ? | -22% | i | ?
SMILES | TGFb SMAD3 inh | IL-1B inflam inh | DT40 TDP1 no CPT | HepG2 viability | S-ASM inh | DT40 TDP1 CPT
Cc1ccc(NC(=O)c2ccc3c(=O)n4nc(Nc5ccccc5C)sc4nc3c2)cc1C | ? | . | 5.8µM* | 2.8µM* | . | 2.9µM*
Cn1c(=O)oc2cc(S(=O)(=O)CCC(=O)NCc3ccccc3)ccc21 | -6% | . | -9% | -23% | . | -3%
O=C1c2ccccc2C2=Nc3ccccc3SC(c3cccc(F)c3)C12 (stereo not drawn) | ? | -7 | 16µM* | -36% | ? | 16µM*
Cc1cc(OC(C)C)c2c(-c3ccccc3)cc(=O)oc2c1 | 2% | 44 | ? | -2% | 0% | 23µM*
CCOc1ccc(-c2nnc3ccc(SCc4ccc(C(=O)OC)o4)nn23)cc1 | -5% | -15 | 16µM* | -8% | -25% | ?
Cc1cccc(NC(=S)NNc2ncc(C(F)(F)F)cc2Cl)c1 | ? | -14 | ? | -37% | 1% | ?
COC(=O)CN1CCN(C(=O)c2ccco2)CC1 | 0% | 8 | 4% | 0% | 5% | 1%
COC(=O)c1ccc(CNC(=O)C2CCC(=O)N(CCc3ccccc3)C2)cc1 (stereo not drawn) | 10% | 21 | 20% | 7% | 4% | -14%
CCOC(=O)CNC(=O)CN1CCCN(S(=O)(=O)c2ccc(Br)s2)CC1 | -4% | -10 | ? | -13% | -3% | -24%
CN(C(=S)NC(=O)c1ccccc1)C1CCCCC1 | 3% | -18 | ? | -17% | -3% | ?
C=CCN(c1ccccc1)S(=O)(=O)c1cccc(C(=O)Nc2cccc(C)n2)c1 | 0% | -15 | 23µM* | -31% | 4% | 18µM*
CN(C)c1ccc(/C=C/c2ccnc3ccc(N)cc23)cc1 | 7% | . | ? | -34% | . | 18µM*
COc1ccc(/C=N/Nc2nc3ccccc3s2)cc1O | -8% | -87* | ? | -29% | -1% | 17%
CC(Oc1cccc2ccccc12)C(=O)N/N=C/c1cccnc1 (stereo not drawn) | 0% | 0 | 4% | 2% | -1% | -11%
Cc1ccc(-c2nc3ccc(Cl)cn3c2CC2CCCCC2)cc1 | -5% | -22 | ? | -12% | . | -20%

Assay outcomes: PubChem, National Center for Advancing Translational Sciences (NCATS)
